MCF10A rereplic: A quantitative high throughput screen for small molecules that induce DNA re-replication in MCF 10a normal breast cells; MCF 10A DNA re-replication, Hoechst nuclear intensity, 48 h; Potency, µM (top dose mostly 46.1 µM), for inactives: at the highest dose activity, positive = re-replication, usual class: activators; 350,000 compounds, 2.9% hits; AID 624296, 2012; also: % of control where 0% means no effect; nearly all actives have a fitted effect of over 50% in size
PTAP TSG101 blk: qHTS Assay for Iinhibitors of HIV-1 Budding by Blocking the Interaction of PTAP/TSG101 | AID 493005, 2010 | Fluorescence polarization, FITC-PTAP peptide / Tsg101 binding | 340,000 tested, under 10 active | Potency, µM (doses to about 115 µM), inactives show at the highest dose activity change, negative = inhibition, actives largely listed as inhibitors | Tumor susceptibility gene 101 protein (Homo sapiens), Q99816; active = well fitted inhibition curve with a large enough effect in the main read-out, with a control signal flat, not every such curve was filed as active; inconclusive = small, poorly fitted or top-dose-only effect, or effect the other way, or a change in a side signal; inactive = no such curve, though single readings can be large or run the other way; also: % of control where 0% means no effect
Target sequence (Q99816 whole entry, looked up): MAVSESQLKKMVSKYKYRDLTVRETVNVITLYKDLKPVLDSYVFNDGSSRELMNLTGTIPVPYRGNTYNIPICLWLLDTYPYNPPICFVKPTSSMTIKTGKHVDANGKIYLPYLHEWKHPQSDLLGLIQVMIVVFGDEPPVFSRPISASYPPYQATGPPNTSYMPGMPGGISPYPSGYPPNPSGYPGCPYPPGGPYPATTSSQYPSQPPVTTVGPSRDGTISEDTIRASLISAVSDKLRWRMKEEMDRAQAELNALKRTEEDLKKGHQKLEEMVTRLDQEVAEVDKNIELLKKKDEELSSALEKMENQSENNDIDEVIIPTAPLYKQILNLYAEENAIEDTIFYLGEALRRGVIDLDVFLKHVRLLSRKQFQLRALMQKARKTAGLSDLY
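Fluorescence polarization binding of Tsg101 binding domain (10 uM final) to FITC-labeled PTAP peptide (50 nM final) in HEPES pH 7.5 buffer with NaCl, Tween 20, EDTA, TCEP. Compounds added before peptide; binding 20 min at RT.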
RGS4 inhibitor: Inhibitors of Regulator of G Protein Signaling (RGS) 4: qHTS | AID 504845, 2011 | Transcreener GDP fluorescence polarization, RGS4-accelerated GTP hydrolysis | Potency, µM (titrated, usually from 114 µM), for inactives: at the highest dose activity change, negative = inhibition, actives largely listed as inhibitors | 390,000 compounds, 0.039% hits | Regulator of G-protein signaling 4 (Homo sapiens), P49798; also: % is scaled to controls: 0 for no effect and ±100 for the full control effect; nearly all actives have a fitted effect of over 75% in size
Target sequence (P49798 whole entry, looked up): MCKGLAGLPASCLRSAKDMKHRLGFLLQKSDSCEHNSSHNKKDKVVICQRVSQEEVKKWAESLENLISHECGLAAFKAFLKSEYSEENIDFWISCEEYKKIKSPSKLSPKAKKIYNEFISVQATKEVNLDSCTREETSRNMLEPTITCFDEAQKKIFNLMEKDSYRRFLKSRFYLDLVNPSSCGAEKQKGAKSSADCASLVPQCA
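MLSMR compounds (23 nl, pin-transferred) preincubated 10 min at room temperature with a 500nM (2x) first reagent, then RGS4 at 900nM (2x) plus Transcreener GDP mix added; fluorescence polarization (620/688 nm) read before and after 90 min at 30 °C.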
KB-3-1 cytotox: qHTS assay for MDR1-selective chemotherapeutics: Primary screen using the parental adenocarcinoma cell KB-3-1; KB-3-1 viability, CellTiter-Glo ATP luminescence, 72 h; Potency, µM (top dose mostly 46.1 µM), usual class: cytotoxic; 400,000 compounds, 1.4% hits; AID 1347075, 2019; also: % is scaled to controls: 0 for no effect and ±100 for the full control effect; nearly all actives have a fitted effect of over 60% in size
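Parental KB-3-1 adenocarcinoma cells in phenol-red-free DMEM with 10% FBS were pin-treated with compounds at several concentrations, incubated 72 h at 37 °C, and viability read by CellTiter-Glo luminescence; concentration-effect curves were fitted after normalization.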
KB-V1 MDR tox: qHTS assay for MDR1-selective chemotherapeutics: Primary screen using the drug-selected MDR subline cells KB-V1; KB-V1 MDR cells viability, CellTiter-Glo, 72 h; Potency, µM (series often up to 46.1 µM), usual class: cytotoxic; 400,000 compounds, 3.4% hits; AID 1347076, 2019; also: % is scaled to controls: 0 for no effect and ±100 for the full control effect; nearly all actives have a fitted effect of over 60% in size
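In this primary screen, KB-V1 cells overexpressing P-gp are incubated with library compounds (lowest to highest concentration) for 72 h at 37 degrees C before a luminescent ATP viability read.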
SW480 rereplic: A quantitative high throughput screen for small molecules that induce DNA re-replication in SW480 colon adenocarcinoma cells; Potency, µM (series often up to 46.1 µM), for inactives: top-dose re-replication activation, actives largely listed as activators; SW480 DNA re-replication, Hoechst DNA content imaging, 48 h; 340,000 compounds, 1.8% hits; also: % of control where 0% means no effect; nearly all actives have a fitted effect of over 55% in size
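Image-based read-out: total Hoechst fluorescence of nuclei (405 nm excitation, 500-530 nm emission), with hits raising the fraction of high-intensity nuclei. SW480 colon cells incubated 48 hr with compounds at 37 C.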
* marks the source's active call; other numbers are inactive results. This is a sample that favours compounds with a hit; in the whole collection about 6.6% have one here. Unless noted, calls follow the shape of the dose curve; as a rule, active = well fitted curve in the direction sought with a large enough effect; inconclusive = small, poorly fitted or top-dose-only effect, or another doubt; inactive = no such curve, though single readings can be large; an effect the other way counts as inactive or inconclusive. Potency is read from the fitted curve at half-maximal effect.

Screening O=[N+]([O-])c1ccc(N2CCCC2)cc1NC(c1ccccc1)c1ccccc1 returned MCF10A rereplic 4.1%, PTAP TSG101 blk -1.6%, RGS4 inhibitor -5.8%, KB-3-1 cytotox inactive, KB-V1 MDR tox inactive and SW480 rereplic -3.8%.
C=CCNC(=S)NNC(=O)c1cccn(Cc2ccc(Cl)cc2Cl)c1=O was read as MCF10A rereplic 5.1%, PTAP TSG101 blk -1.8%, RGS4 inhibitor -34.5%, KB-3-1 cytotox inactive, KB-V1 MDR tox 23.1µM* and SW480 rereplic -12.9%.
Screening COc1ccc(CNC(=O)c2sc(=O)n(Cc3ccccc3OC)c2C)cc1 returned KB-3-1 cytotox inconclusive and KB-V1 MDR tox 9.2µM*.
`O=C(Nc1cccc(NC(=O)c2cccs2)c1)c1ccco1` gave MCF10A rereplic 10.0%, PTAP TSG101 blk -5.1%, RGS4 inhibitor -2.8%, KB-3-1 cytotox inactive, KB-V1 MDR tox 14.6µM* and SW480 rereplic -9.5%.
O=C(CC1(O)C(=O)Nc2cc(Cl)cc(Cl)c21)c1ccccc1O (configuration not stated) was read as MCF10A rereplic 14.6µM*, PTAP TSG101 blk -3.3%, RGS4 inhibitor -6.5%, KB-3-1 cytotox inactive, KB-V1 MDR tox inactive and SW480 rereplic inconclusive.
Screening COc1ccc(/C=C\c2onc(C)c2S(=O)(=O)N2CCC(C(=O)Nc3ccc(F)cc3F)CC2)cc1 returned RGS4 inhibitor 4.2%.
For Cc1ccsc1CN(C(=O)c1oc2cc(Br)ccc2c1C)C1CCS(=O)(=O)C1 (configuration not stated) the results were RGS4 inhibitor 13.3%.
For O=C(NNc1ccccc1)c1ccc(Cl)c(Cl)c1 the results were MCF10A rereplic inconclusive, PTAP TSG101 blk -2.1%, RGS4 inhibitor -2.9%, KB-3-1 cytotox inactive, KB-V1 MDR tox 18.4µM* and SW480 rereplic 0.7%.
Screening O=C(NC(=S)Nc1cccc(S(=O)(=O)NC2=NCCC2)c1)c1cc(-c2ccco2)nc2ccccc12 returned MCF10A rereplic inconclusive, PTAP TSG101 blk -7.3%, RGS4 inhibitor inconclusive, KB-3-1 cytotox 6.51µM*, KB-V1 MDR tox inactive and SW480 rereplic 9.2µM*.
For O=C(Nc1cccc(-c2cn3ccccc3n2)c1)C1CC1 the results were MCF10A rereplic inconclusive, PTAP TSG101 blk -4.7%, RGS4 inhibitor -16.6%, KB-3-1 cytotox inconclusive, KB-V1 MDR tox 18.4µM* and SW480 rereplic -7.0%.
`CCC(C)C(=O)Nc1ccc(S(=O)(=O)N2CCCC2)cc1` (configuration not stated) gave MCF10A rereplic inconclusive, PTAP TSG101 blk -0.1%, RGS4 inhibitor -11.9%, KB-3-1 cytotox inactive, KB-V1 MDR tox inactive and SW480 rereplic inconclusive.
`CCC(C)NC(=O)c1ccc2nc(-c3ccc(OC)c(OC)c3)c(-c3ccc(OC)c(OC)c3)nc2c1` (configuration not stated) gave MCF10A rereplic 14.6µM*, PTAP TSG101 blk -6.0%, RGS4 inhibitor 10.4%, KB-3-1 cytotox inactive, KB-V1 MDR tox inactive and SW480 rereplic inconclusive.
For Cc1ccc(C(=O)Nc2sc3c(c2C(=O)NCc2ccco2)CCCC3)cc1 the results were MCF10A rereplic inconclusive, PTAP TSG101 blk -3.9%, RGS4 inhibitor -33.0%, KB-3-1 cytotox inactive, KB-V1 MDR tox inactive and SW480 rereplic 19.6%.
`CC(C)c1ccc(C2N=C(N)Nc3nc4ccccc4n32)cc1` (configuration not stated) gave RGS4 inhibitor -21.6%, KB-3-1 cytotox inconclusive and KB-V1 MDR tox inactive.
For CC1Cc2cc(/C=C3/SC(N4CCC(C(N)=O)CC4)=NC3=O)ccc2O1 (configuration not stated) the results were MCF10A rereplic -13.0%, PTAP TSG101 blk -1.7%, RGS4 inhibitor -3.8%, KB-3-1 cytotox inconclusive, KB-V1 MDR tox inactive and SW480 rereplic 13µM*.
CCOc1ccc(C(=O)NC(=S)Nc2cccc(S(=O)(=O)NC3=NCCC3)c2)cc1 was read as MCF10A rereplic 2.59µM*, PTAP TSG101 blk -0.1%, RGS4 inhibitor -24.1%, KB-3-1 cytotox 2.31µM*, KB-V1 MDR tox 7.31µM* and SW480 rereplic inconclusive.
For O=C(/C=C/N1CCOCC1)c1ccc(-c2ccccc2)cc1 the results were MCF10A rereplic 9.1%, PTAP TSG101 blk -8.0%, RGS4 inhibitor -48.4%, KB-3-1 cytotox inactive, KB-V1 MDR tox inconclusive and SW480 rereplic 14.6µM*.
Screening CCOC(=O)C(CC)Sc1ncnc2c1c(-c1ccccc1)cn2-c1ccc(OC)cc1 (configuration not stated) returned RGS4 inhibitor -3.8%, KB-3-1 cytotox inactive and KB-V1 MDR tox inactive.
Screening Nc1ccc(-c2nc3ccc(-c4nc5ccccc5o4)cc3[nH]2)cc1 returned MCF10A rereplic 3.98µM*, PTAP TSG101 blk -4.0%, RGS4 inhibitor -3.8%, KB-3-1 cytotox inactive, KB-V1 MDR tox inactive and SW480 rereplic 4.47µM*.
`COc1ccc(NC(=O)c2cc3c(=O)n(Cc4ccco4)ccc3nc2C)cc1` gave RGS4 inhibitor -6.5%.
Screening CC1CCC(C(C)C)C(OCC(O)CNC(C)c2ccccc2)C1 (configuration not stated) returned MCF10A rereplic 16.4µM*, PTAP TSG101 blk 5.4%, RGS4 inhibitor -7.7%, KB-3-1 cytotox inconclusive, KB-V1 MDR tox 20.6µM* and SW480 rereplic 8.0%.
CC(=O)Nc1ccc(/C=C2\C=Cc3ccccc32)cc1 was read as KB-3-1 cytotox inactive and KB-V1 MDR tox inactive.
`CCOc1ccc(NC(=O)CCc2c(C)nc3cc(-c4ccccc4OC)nn3c2C)cc1` gave RGS4 inhibitor 6.7%, KB-3-1 cytotox inactive and KB-V1 MDR tox inactive.
CCCN1CCC(=NNc2ccc(S(N)(=O)=O)cc2[N+](=O)[O-])CC1 was read as MCF10A rereplic -3.4%, PTAP TSG101 blk -0.4%, RGS4 inhibitor -8.5%, KB-3-1 cytotox inactive, KB-V1 MDR tox inactive and SW480 rereplic -16.6%.
O=C1c2ccccc2-c2nc3ccccc3nc21 was read as MCF10A rereplic 17.0%, PTAP TSG101 blk -7.5%, RGS4 inhibitor -4.0%, KB-3-1 cytotox inactive, KB-V1 MDR tox inactive and SW480 rereplic -10.9%.
